From PubChem BioAssay AID602313 (National Center for Advancing Translational Sciences (NCATS), 2012) come the findings set out here.

Screen size: about 390,000 compounds; about 760 (0.19%) were called active. Roughly 3% stayed inconclusive and do not appear here. The call rests on the fitted dose curve; in most records, active means well fitted inhibition curve with a large enough effect; inconclusive means small, poorly fitted or top-dose-only effect; inactive means flat fitted curve, though single readings scatter. Many of the other results were omitted from the sample, so actives are more common in it than they were.
Potency means the concentration at half of the fitted maximal effect.

A short description of this assay: qHTS for Inhibitors of Vif-A3F Interactions: qHTS. Further: nearly all actives have a fitted effect of over 65% in size. On activity, negative = active: % of control where 0% means no effect. The settings on record: HeLa A3F-eYFP + Vif (tagged APOBEC3F with the HIV-1 protein that degrades it), YFP fluorescence increase; series mostly up to 46.1 µM; activity, negative = active: at the top concentration. From the text:
The recent discovery and characterization of host restriction factors, which provide a potent defense to invading retroviruses, has provided new targets for antiviral drug development. APOBEC3G (A3G) and APOBEC3F (A3F) are potent cytidine deaminases that block HIV-1 replication; HIV-1 expresses the Vif protein, which counteracts A3G and A3F by binding to them and inducing their proteasomal degradation. The Vif-A3G and Vif-A3F interactions provide two potential targets for development of small molecules which can interfere with the ability of Vif to degrade A3G or A3F. […] To identify inhibitors that can interfere with Vif mediated degradation of A3G and A3F, we have developed Hela cell lines that stably express A3G or A3F tagged with eYFP at the C-terminal end (A3G-eYFP or A3F-eYFP, respectively) and Vif. In the absence of an inhibitor, Vif induces degradation of A3G-eYFP and A3F-eYFP, and the cells are not fluorescent. In the presence of an inhibitor, it is expected that Vif will be unable to degrade A3G-eYFP and/or A3F-eYFP, resulting in an increase in yellow fluorescence. In this assays Vif A3F was screened against the Molecular Library Small Molecule Repository (MLSMR). NIH Chemical Genomics Center [NCGC] NIH Molecular Libraries Probe Centers Network [MLPCN] MLPCN Grant: MH093245 Assay Submitter (PI): Vinay Pathak, National Cancer Institute
5 uL of 700 cells/well of A3F-YFP cells are dispensed into black, clear bottom plates. The plates are incubated overnight at 37 deg C. 23 nL of compounds are added by pintool. The plates are incubated overnight at 37 deg C and then read on the TTP Acumen (Ex 488/ Em 500-530).
(qHTS replaces the single test concentration by a dilution series.)
In the case of `COc1ccc(/C=C/c2nc(C#N)c(NCc3ccc(F)cc3)o2)cc1OC`, the “activity, negative = active” value was -0.36% (inactive).
Regarding `Cc1ccc(CNC(=O)CCc2c(C)nn(-c3ccc(N4CCCC4)nn3)c2C)cc1`, the “activity, negative = active” value was -1.13% (inactive).
Same read-out and setting: to `COc1cc(NC(=O)Cn2c(=O)n(Cc3ccco3)c(=O)c3oc4ccccc4c32)cc(OC)c1` belongs 0.129% (inactive).
On to `Cn1c(SCC(=O)N2CCCc3ccccc32)nc2ccccc2c1=O`, for which the “activity, negative = active” value is 2.28% (inactive).
As to `Cc1ncc(CO)c(/C=N/NC(=O)c2cccc(S(=O)(=O)N3CCCC3)c2)c1O`, the “activity, negative = active” value was 5.89% (inactive).
With `CCCCOc1ccc(C(=O)N2CC(=O)Nc3ccc(Br)cc3C2c2ccc(F)cc2)cc1` (stereo not given), the “activity, negative = active” value was -3.28% (inactive).
For the molecule `Cc1ccccc1CN1CCC(CNC(=O)c2cc3ccc4cccnc4c3[nH]2)CC1`, the “activity, negative = active” value was -0.638% (inactive).
With `O=C(Cn1nc(C(F)(F)F)c2c1CCCC2)Nc1ccc(Cl)cc1`, the “activity, negative = active” value is -21.5% (inactive).
For `Cn1c(=O)c2c(SCC(=O)NCC3CCCO3)nc(-c3ccccc3F)nc2n(C)c1=O` (stereo not given), the “activity, negative = active” value is -5.96% (inactive).
Turning to `O=C1CCCc2cc(S(=O)(=O)N3CCCC(C(=O)NCc4ccccc4)C3)ccc2N1` (stereo not given), the “activity, negative = active” value was -3.24% (inactive).
For `Cc1ccc(-c2cc(C(=O)Oc3ccccc3Cl)no2)cc1C`, the “activity, negative = active” value was -1.13% (inactive).
The same measure, in the same setting: as for `Cc1cccc(-n2c(O)c(C=Nc3ccccc3N)c(=O)[nH]c2=O)c1`, the figure is 9.05% (inactive); as for `O=C(CSc1oc(-c2ccco2)nc1S(=O)(=O)c1ccccc1)c1ccc(Cl)cc1`, 1.03% (inactive).
As for `CCc1nn(CC(=O)N2CCN(c3ccc(Cl)cc3)CC2)c(=O)c2cc3occc3n12`, the “activity, negative = active” value was 0.0492% (inactive).
As to `Cc1ccc(OCCSc2nc3ccc(NC(=O)COc4ccc(C)cc4)cc3s2)cc1`, the “activity, negative = active” value was -0.244% (inactive).
For `COc1ccc(-c2nc3cnccn3c2NC2CCCCC2)cc1-c1cccc(Cl)c1`, the Potency is 22.4 µM (active).
As for `CCCCOc1ccc(NC(=O)c2cc3c(n(-c4ccc(Cl)cc4)c2=O)CCCC3=O)cc1`, the “activity, negative = active” value was -0.38% (inactive).
With `O=C(CC1NCCc2ccccc21)Nc1cccc(Cl)c1` (stereo not given), the “activity, negative = active” value is -28.8% (inactive).
Regarding `CCc1cnc2c(c1SCC(=O)c1ccccc1)c(=O)n(C)c(=O)n2C`, the “activity, negative = active” value is 4.8% (inactive).
As for `CC(C)c1ccc(NC(=O)c2cc(S(=O)(=O)N3CCc4ccccc4C3)ccc2F)cc1`, the “activity, negative = active” value was 0.749% (inactive).
Take `COc1ccc(NC(=O)CSc2nccn2Cc2ccc3c(c2)OCO3)cc1`: the “activity, negative = active” value was 0.0796% (inactive).
On to `Cn1c(COc2ccccc2C(C)(C)C)nc2ccccc21`, for which the “activity, negative = active” value is -7.42% (inactive).
As to `Cn1ccc2cc(S(=O)(=O)N3CCCC(C(=O)NCc4ccccc4F)C3)ccc21` (stereo not given), the “activity, negative = active” value was 4.17% (inactive).
The same measure, in the same setting: to `Cc1ccc(Cc2nc3ccccc3nc2SCC(=O)Nc2cccc(C(F)(F)F)c2)cc1` belongs -7.16% (inactive); to `Cc1nnc(NCc2ccccc2)c2c1nnn2Cc1ccc(F)cc1`, 2.27% (inactive); to `Cn1c(C(=O)Nc2cccc(C(F)(F)F)c2)cc2c(=O)n3ccccc3nc21`, 1.82% (inactive).
Turning to `CCC(=O)N1CCc2cc(S(=O)(=O)NC(Cc3ccccc3)C(=O)NCc3ccccc3)ccc21` (stereo not given), the “activity, negative = active” value was -2.71% (inactive).
In the case of `Cc1oc2ncnc(N3CCCCC3)c2c1C(=O)N1CCN(c2cccc(Cl)c2)CC1`, the “activity, negative = active” value is 1.49% (inactive).
Same read-out and setting: as for `CC1CCC(N2CC(=O)N(CCC3=CCCCC3)C(c3ccc(F)cc3)C2=O)CC1` (stereo not given), the figure is 9.13% (inactive); as for `CSc1ccc(NC(=O)Cn2nnnc2-c2ccccc2F)cc1`, 0.093% (inactive).
For `CCOC(=O)c1cnc2c(C)cc(Cl)cc2c1NCCc1ccc(OC)c(OC)c1`, the “activity, negative = active” value is -0.291% (inactive).
With `Cc1nn2c(=O)cc(COC(=O)CNC(=O)c3ccc(F)cc3)nc2s1`, the “activity, negative = active” value was -4.52% (inactive).
Consider `Cc1cc(C)c(/C=C2\C(=O)Nc3ccccc32)[nH]1`, for which the Potency was 12.6 µM (active).
As to `CCN(CC)C(=O)CSc1nc2cc3c(cc2c(=O)n1CCCC(=O)NCc1ccc2c(c1)OCO2)OCO3`, the “activity, negative = active” value is -6.97% (inactive).
Take `CCOc1ccccc1C(=O)NCc1ccc2c(c1)CCN2C(=O)c1ccc(F)cc1`: the “activity, negative = active” value was -7.05% (inactive).
On to `COc1ccc(Cl)cc1NC(=O)c1sc2nc3c(cc2c1N)CN(C)CC3`, for which the “activity, negative = active” value is -23.7% (inactive).
Take `Cc1ccccc1NC(=O)COc1cccc2c1CCNC2=O`: the “activity, negative = active” value was -9.72% (inactive).
Take `Cc1ccccc1Cn1nc(C)c(NC(=O)c2cc(-c3ccc(F)cc3)on2)c1C`: the “activity, negative = active” value is -13.4% (inactive).
As to `O=[N+]([O-])c1cc(S(=O)(=O)Nc2cccc(Cl)c2)ccc1N=Nc1c(O)[nH]c2ccccc12`, the “activity, negative = active” value is -9.21% (inactive).
Still for that read-out and setting: as for `O=C(NCCc1csc(-c2ccc(C(F)(F)F)cc2)n1)C(=O)Nc1ccc(F)c(Cl)c1`, the figure is 0.643% (inactive).
As to `CSc1ccc(C2c3c(oc4ccccc4c3=O)C(=O)N2CCCN2CCOCC2)cc1` (stereo not given), the “activity, negative = active” value was 8.49% (inactive).
Consider `CCOc1ccc(NC(=O)c2c(NC(=O)Cc3ccccc3)sc3c2CCCCC3)cc1`, for which the “activity, negative = active” value was -13.9% (inactive).
`CCN(CCCNC(=O)c1cc2cc3cc(OC)ccc3nc2s1)c1ccccc1`: the “activity, negative = active” value was 0.248% (inactive).
On the same count and under the same terms, to `CCOc1ccc2oc(=O)cc(CN3CCN(C(=O)c4ccc(F)cc4)CC3)c2c1` belongs 8.67% (inactive).
Take `Cc1cc(C)cc(NC(c2nnc(-c3cccc(F)c3)o2)c2ccc(F)cc2Cl)c1` (stereo not given): the “activity, negative = active” value was -7.91% (inactive).
With `Cc1ccccc1C1CC(c2cccs2)=NN1S(C)(=O)=O` (stereo not given), the Potency is 17.8 µM (active).
Turning to `Cc1nn(CC(=O)N2CCN(c3cccc(C(F)(F)F)c3)CC2)c(=O)c2cc3sccc3n12`, the “activity, negative = active” value was 5.84% (inactive).
Take `CCCCN(CC)C(=O)c1c[nH]c2ccc(S(=O)(=O)Nc3cccc(OC)c3)cc2c1=O`: the “activity, negative = active” value was -7.41% (inactive).
Still for that read-out and setting: as for `CCOC(=O)c1nnn(CC(=O)Nc2cccc(F)c2)c1C(=O)OCC`, the figure is 3.56% (inactive).
With `O=C(COc1ccc(Cl)cc1)Nc1ccccc1OCc1cc(=O)n2ccccc2n1`, the “activity, negative = active” value is 0.587% (inactive).
